# FBPA Giardia inh = qHTS Assay for Inhibitors of Fructose-1,6-bisphosphate Aldolase from Giardia Lamblia. A8B2U2. purified Giardia FBPA. Potency, µM (titrated, usually from 59.6 µM), without a hit: top-dose activity, negative = inhibition, most hits filed as inhibitors. actives 0.71% (n = 290,000). AID 2451, 2010; further: potency means the concentration at half of the fitted maximal effect; on the % scale 0 is the no-effect control and ±100 the full control effect; nearly all actives have a fitted effect of over 55% in size
# Target sequence (A8B2U2 whole entry, looked up): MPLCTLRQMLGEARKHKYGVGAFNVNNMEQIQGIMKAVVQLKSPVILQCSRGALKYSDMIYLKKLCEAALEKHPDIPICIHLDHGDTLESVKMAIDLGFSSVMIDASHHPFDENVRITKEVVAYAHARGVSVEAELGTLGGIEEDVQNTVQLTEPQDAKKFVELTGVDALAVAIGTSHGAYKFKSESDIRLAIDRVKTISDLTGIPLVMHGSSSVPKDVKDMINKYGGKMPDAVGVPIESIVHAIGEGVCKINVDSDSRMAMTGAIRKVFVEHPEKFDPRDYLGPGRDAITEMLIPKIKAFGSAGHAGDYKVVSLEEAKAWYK
#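 Giardia FBPA (40 nM reagent) was preincubated 10 min at RT with compound (up to 57.5 uM final), then substrate plus GAPDH/TPI/NAD/arsenate coupling system with diaphorase/resazurin was added; resorufin fluorescence (525/598 nm) was read after 20 min.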
# Tb PYK inh = qHTS of Trypanosoma Brucei Inhibitors. pyruvate kinase (Trypanosoma brucei), Q57TT1. TbPYK enzyme, Kinase-Glo Plus ATP luminescence, 45 min. Potency, µM (titrated, usually from 76.8 µM), without a hit: at the top dose activity, negative = inhibition, most hits filed as inhibitors. actives 0.12% (n = 410,000). AID 624173, 2012; further: potency means the concentration at half of the fitted maximal effect; on the % scale 0 is the no-effect control and ±100 the full control effect; nearly all actives have a fitted effect of over 50% in size
#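 Screened from lowest to highest concentration, compounds were pinned into TbPYK/substrate mixtures, and ADP (130 uM final) was added. Plates sat at room temperature for 45 min prior to Kinase-Glo Plus detection by luminescence.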
# LmPK inh = qHTS Assay for Inhibitors of Leishmania Mexicana Pyruvate Kinase (LmPK). Q27686. purified LmPK, Kinase-Glo ATP luminescence, 1 h. Potency, µM (top dose mostly 57.5 µM), for inactives: at the highest dose activity change, negative = inhibition, hits mostly inhibitors. actives 0.37% (n = 290,000). AID 1721, 2009; further: potency means the concentration at half of the fitted maximal effect; on the % scale 0 is the no-effect control and ±100 the full control effect
#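 0.1 nM LmPK, 0.5 mM PEP, 0.1 mM ADP; 50 mM imidazole pH 7.2, 7 mM MgCl2, 50 mM KCl; 1 h RT. Kinase-Glo luminescence readout, normalized to no-enzyme (full inhibition) and uninhibited wells.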
# Cycloheximide cs = Cycloheximide Counterscreen for Small Molecule Inhibitors of Shiga Toxin; cell reporter, cycloheximide protein synthesis inhibition counterscreen; max response, %; actives 12% (n = 300,000); in the data active means max response mostly above about 13%, no sharp cut-off; inactive means mostly below about 14%; further: read at 38.3 µM for the half of the compounds with a filed dose; 0% is about no effect
# Sm TGR inh = qHTS Assay for the Inhibitors of Schistosoma Mansoni Peroxiredoxins; Schistosoma mansoni thioredoxin glutathione reductase (TGR), Q962Y6; purified TGR, DTNB reduction, TNB absorbance 405 nm; Potency, µM (top dose mostly 114 µM), without a hit: at the top dose activity change, negative = inhibition, most hits filed as inhibitors; actives 3% (n = 360,000); further: potency means the concentration at half of the fitted maximal effect; on the % scale 0 is the no-effect control and ±100 the full control effect; nearly all actives have a fitted effect of over 60% in size
#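 TGR 20 nM + NADPH 100 uM (dispensed conc.), cpd preinc 15 min RT; start with NADPH (500 uM addition) then DTNB (15 mM addition). Kinetic TNB absorbance, 405 nm filter. Four-parameter Hill fit across titration.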
# Shiga inhibitor = A qHTS for Small Molecule Inhibitors of Shiga Toxin | Vero cells, Shiga toxin protein synthesis inhibition reporter | inhibition, % at 38.7 µM | actives 9.2% (n = 290,000) | AID 2315, 2010; in the data active means inhibition mostly above about 28%, no sharp cut-off; inactive means mostly below about 43%; further: 0% is about no effect
# Numbers without * were called inactive; i = inactive; u = inconclusive; x = not tested or not shown; [ ] = another dose, or the depositor's remark. Only a selection was taken, and hits are over-represented in it overall. Unless noted, the call rests on the fitted dose curve; in most records, active means well fitted curve in the direction sought with a large enough effect; inconclusive means small, poorly fitted or top-dose-only effect, or another doubt; inactive means no such curve, though single readings can be large; an effect the other way counts as inactive or inconclusive.
SMILES,FBPA Giardia inh,Tb PYK inh,LmPK inh,Cycloheximide cs,Sm TGR inh,Shiga inhibitor
Cc1cc(=O)[nH]c(SCc2csc(-c3ccccc3)n2)n1,3%,2%,1%,20*,-1%,24
O=S1(=O)C=C(Oc2ccc(F)cc2)c2ccccc21,21%,7%,3%,11*,0%,27*
CC(=O)c1ccc(NC(=O)c2noc3c2CCc2ccccc2-3)cc1,x,4%,x,x,2%,x
COc1ccc(Cn2ncc3c4sc(C)cc4n(C)c3c2=O)cc1,x,x,x,-2,x,20
Cc1nn(CC2CC2)c(=O)n1-c1ccc(Oc2ccccc2)cc1,3%,2%,1%,8,-18%,1
CCCCn1c(-c2csc(C(C)C)c2)n[nH]c1=S,17%,u,u,2,2%,7
O=C(Nc1ccccc1F)c1ccc(-c2cccc([N+](=O)[O-])c2)o1,x,6%,-5%,22*,-21%,63*
COc1ccc(-n2c(C)cc(C(=O)COC(=O)c3ccc(O)cc3O)c2C)cc1,x,3%,x,x,-14%,x
Cc1ccc(C(=O)OCc2nnc(-c3ccccc3)o2)s1,x,-2%,x,x,2%,x
C/C(=N\NC(=O)c1cccc([N+](=O)[O-])c1)c1ccncc1,-3%,5%,2%,10,-5%,27
N/C(=N\N=C\c1ccc([N+](=O)[O-])cc1)c1nonc1N,4%,1%,-6%,51*,12%,91*
CS(=O)(=O)c1ccc(Sc2nc3ccccc3[nH]2)c([N+](=O)[O-])c1,-14%,4%,-2%,-2,-15%,25
O=C(c1cc(C(F)(F)F)cc(C(F)(F)F)c1)N1CCC2(CC1)CN(c1ccccc1)C2,0%,2%,x,x,x,x
O=C(c1ccccc1)N1CCC(=O)N1c1ccccc1,5%,4%,-6%,-2,-9%,13
COC(=O)Cc1ccc(OC2(C)CCN(Cc3ccc(-c4ccccn4)cc3)C2)cc1 (stereo not drawn),x,1%,x,x,x,x
O=C(Nc1ccc2c(c1)OCO2)C1CCN(C(=O)CSc2ncnc3ccccc23)CC1,-2%,-16%,-4%,34*,5%,44*
S=C(c1ccc(-c2cc(Cl)ccc2Cl)o1)N1CCOCC1,-21%,8%,-11%,2,-16%,-4
N/C(=N\OC(=O)c1ccccc1Cl)c1ccc(Cl)cc1,-16%,6%,-16%,49*,6%,63*
Cc1ccc(CCNC(=O)c2cn(C)c3ccc(S(=O)(=O)N4CCCCC4)cc3c2=O)cc1,x,-3%,x,x,22µM*,x
CCOc1ccc(N2C=Nc3ccc(OCC)cc3C2)cc1,6%,-5%,-6%,14*,0%,48*
COc1ccccc1CNC(=O)CCNS(=O)(=O)c1ccc2c(c1)oc(=O)n2C,x,-6%,-8%,-6,-10%,-6
COc1cc(/C=C/c2ccc3cccc(OC)c3n2)c(O)c([N+](=O)[O-])c1,-3%,-3%,-4%,1,2%,18
CCOc1ccc(NC(c2ccccn2)c2oc(CO)cc(=O)c2O)cc1 (stereo not drawn),u,-13%,2%,46*,10µM*,81*
CCN(CC)S(=O)(=O)c1ccc(NC(=O)c2c(C)oc3ncnc(N4CCCCC4)c23)cc1,x,-2%,x,x,0%,x
Cc1cccc(NC(=O)Cn2nnc3ccccc32)c1,6%,-3%,5%,44*,-1%,136*
SMILES,FBPA Giardia inh,Tb PYK inh,LmPK inh,Cycloheximide cs,Sm TGR inh,Shiga inhibitor
COc1cc(-c2nnc(-c3ccncc3)o2)ccc1OCc1ccccc1,2%,-3%,4%,-11,0%,-17
O=C(CSc1nnc2c3c4c(sc3ncn12)CCCC4)NCc1ccco1,5%,-1%,1%,-1,47%,-7
O=C1OC2C[C@H]1[C@@H]1C(=O)N(Cc3ccccc3)CCC1C2I (stereo partly drawn),-2%,x,x,1,x,i
COc1ccc(C(=O)CC2(O)C(=O)N(Cc3cccc(C(F)(F)F)c3)c3ccccc32)cc1 (stereo not drawn),x,7%,x,x,-1%,x
Clc1ccc(Cl)c(-c2nc(-c3ccncc3)no2)c1,2%,-4%,10%,-2,13%,x
Cc1cccc(-c2nnc(SCC(=O)C(C)(C)C)n2C)c1,5%,0%,4%,37*,12%,73*
Cc1ccc(C(=O)Nc2ncc(C)s2)o1,0%,-21%,13µM*,35*,3%,50
Cc1ccc(NC(=O)CC2Nc3ccccc3NC2=O)cc1Cl (stereo not drawn),-4%,-1%,-2%,28*,0%,108*
Cc1cccc(OCC(=O)Nc2ccc(N3CCCC3)cc2)c1C,-15%,0%,1%,-4,32µM*,20
CSCC[C@H](NC(=O)[C@H](CC(C)C)NC(=O)CNC(=O)[C@@H]1CCCN1C(=O)[C@H](Cc1ccccc1)NC(=O)[C@H](Cc1ccccc1)NC(=O)[C@H](CC(=O)O)NC(=O)[C@H](Cc1cnc[nH]1)NC(=O)[C@H](CCSC)NC(=O)[C@@H](N)CC(=O)O)C(N)=O,0%,x,x,-4,x,-6
CC(=O)c1ccc(Nc2nc(C)nc3c2oc2ccccc23)cc1,2%,x,6%,8,4%,-2
O=C1CC(Cc2ccccc2)C(=O)N1c1ncccn1 (stereo not drawn),2%,-2%,5%,53*,50µM*,103*
COc1cccc(-c2nnc(-c3ccc(C(F)(F)F)cc3)o2)c1,0%,-3%,-5%,27*,-20%,49*
CCN(CC)Cc1c(O)ccc2occ(C(=O)c3ccc(OC)cc3)c12,3%,-11%,0%,15*,-9%,19
O=C(Cn1cnc2ccccc21)c1ccccc1,8%,-5%,1%,2,-21%,19
O=C(C1=C[C@@H](c2ccccc2)C[C@@H](OCc2ccc(CO)cc2)O1)N1CCOCC1,7%,-5%,-1%,9,45µM*,-14
O=C(Cc1cccs1)NCc1ccc(Cl)cc1,13%,-12%,-1%,15*,-20%,15
C=C1CC2C3C=C(C)C4=CC(=O)CCC4(C)C3CCC2(C)[C@@]1(OC(C)=O)C(C)=O (stereo partly drawn),x,2%,x,x,x,x
O=C(c1ccccc1)c1c(-c2ccccc2)[nH]n(-c2ccccc2)c(=O)c1=O,x,-1%,x,x,x,x
O=C(Nc1ccccc1)C1=C[C@@H](C2CCCCC2)C[C@@H](OCc2ccc(CO)cc2)O1,-5%,-2%,7%,40*,12%,84*
O=C(CCC(=O)c1ccc(Cl)cc1)OCn1nnc2ccccc2c1=O,x,-3%,x,x,x,x
O=C(Nc1ncc(Cc2ccccc2)s1)C1CCCO1 (stereo not drawn),5%,1%,-1%,34*,-2%,63*

# High-throughput results deposited in PubChem by National Center for Advancing Translational Sciences (NCATS).
